Our source for the inhibition values is PubChem BioAssay AID2315 (National Center for Advancing Translational Sciences (NCATS), 2010).

SMILES strings stand for the structures. Screen size: about 290,000 compounds; about 27,000 (9.3%) were called active. The sample holds actives, similar compounds and a random draw of the others, so the mix is not that of the screen. Rule as the data show it: active = inhibition mostly above about 28% (no sharp cut-off); inactive = mostly below about 43%.

A short description of this test: A qHTS for Small Molecule Inhibitors of Shiga Toxin. Also: 0% is about no effect. The conditions noted are these: Vero cells, Shiga toxin protein synthesis inhibition reporter; at 38.7 µM, active compounds read high.
Regarding `COc1ccc(-n2ncc3c2CC(C)(C)CC3NC(=O)CCc2c(C)noc2C)cc1` (stereo unspecified), the inhibition was 27.2% (inactive).

For the compound `CN(C)S(=O)(=O)c1ccc(C(=O)NCCN=C2NS(=O)(=O)c3ccccc32)cc1`, the inhibition is -13.8% (inactive).

With `CN(CC(=O)Nc1ccccc1F)CC(=O)Nc1ccccc1Br`, the inhibition was 13% (inactive).

Regarding `NS(=O)(=O)c1ccc(NC(=S)N2CCCC2)cc1`, the inhibition is -27.4% (inactive).

In the case of `CCN(CC)c1ccc(C(=O)OCC(=O)c2ccco2)cc1`, the inhibition is 46.8% (inactive).

Turning to `Cc1ccc(S(=O)(=O)N2CCN(C(=O)N3CCOCC3)CC2)c(C)c1`, the inhibition was -2.32% (inactive).

`Cc1ccccc1NC(=O)NCC1CCN(Cc2cccc(Cl)c2)CC1`: the inhibition was -1.26% (inactive).

`Cc1cc(C(F)(F)F)n2ncc(-c3ccccc3)c2n1`: the inhibition is -2.7% (inactive).

`COc1ccc(/C=C(/NC(=O)c2ccc(C)cc2)c2nc3ccccc3[nH]2)cc1OC`: the inhibition was -2.72% (inactive).

Consider `CC1CCC2CCCCC2N1C(=O)c1cc([N+](=O)[O-])cc([N+](=O)[O-])c1` (stereo unspecified), for which the inhibition was -16.8% (inactive).

On to `O=C(Nc1ccc(Cl)c(Cl)c1)c1ccccc1NC(=O)C1CC=CCC1C(=O)O` (stereo unspecified), for which the inhibition was 59.4% (active).

As to `Cc1c(N=Nc2ccc(N(C)C)cc2)c(=O)n(-c2ccccc2)n1C`, the inhibition is 55.4% (active).

As for `CC1CCN(CCC(=O)Nc2ccccc2)CC1`, the inhibition is -4.96% (inactive).

As for `COc1ccc(N2CCC(N3CCN(C)C(CCO)C3)CC2)cc1` (stereo unspecified), the inhibition was 0.592% (inactive).

In the case of `COc1ccccc1N1CCN(C(=O)c2ccc(NC3=NC4CS(=O)(=O)CC4S3)cc2)CC1` (stereo unspecified), the inhibition was -1.81% (inactive).

For the compound `Cc1ccc(C(=O)Nc2ccc(C)c(S(=O)(=O)N(C)C)c2)s1`, the inhibition was 64.1% (active).

For `COc1ccc(Oc2c(Cl)cnn(-c3ccccc3)c2=O)cc1`, the inhibition is -10.6% (inactive).

Turning to `C=CCN1CCN(C(=O)CCCc2ccccc2)CC1`, the inhibition is 9.38% (inactive).

For `CCOc1ccccc1NS(=O)(=O)c1c[nH]c(C(=O)OC)c1`, the inhibition is -3.38% (inactive).

As to `CCN(CC)CCN1C(=O)C(=O)/C(=C(/O)c2ccccc2)C1c1ccccc1F` (stereo unspecified), the inhibition was 19.4% (inactive).

Consider `Cc1ccc(SCCC(=O)NCc2ccccn2)cc1`, for which the inhibition was -6.02% (inactive).

Turning to `O=C(Nc1ccccc1)c1ccc2c(c1)OCCCO2`, the inhibition is 58.6% (active).

In the case of `CCc1nc(N2CCN(C(C)=O)CC2)c2c3c(sc2n1)CCCC3`, the inhibition was -5.44% (inactive).

Consider `COc1cccc(NC(=S)NCc2ccccn2)c1`, for which the inhibition was 60.7% (active).

In the case of `O=C(NCCc1c[nH]c2ccccc12)C(=O)NCC1CCCO1` (stereo unspecified), the inhibition is -8.17% (inactive).

Turning to `COC(=O)c1ccccc1NC(=O)CSc1nc2c(c(=O)[nH]1)CCC2`, the inhibition was -2.68% (inactive).

As for `O=C(CN(C(=O)CNC(=O)c1cccs1)c1cccc(F)c1)NC1CCCCC1`, the inhibition was -5.58% (inactive).

Consider `O=C(Nc1ccc(N2CCOCC2)cc1)c1ccc(-c2ccccc2[N+](=O)[O-])o1`, for which the inhibition is 46.4% (active).

Consider `CCOc1ccccc1CN1CCN(C2CCC2)CC1CCO` (stereo unspecified), for which the inhibition is -4.75% (inactive).

In the case of `CSCc1cc(N(C)C)nc(SCc2ccc(Cl)cc2Cl)n1`, the inhibition is -20.3% (inactive).

With `O=C(C[n+]1cc(Br)cc2ccccc21)c1ccc(F)cc1`, the inhibition is -6.12% (inactive).

`COc1ccc(-c2cc(C(=O)N(C)Cc3ccccc3)c3ccccc3n2)cc1`: the inhibition is -2.41% (inactive).

Regarding `O=C(OCCN=C1NS(=O)(=O)c2ccccc21)c1cccc([N+](=O)[O-])c1`, the inhibition is -7.24% (inactive).

For the compound `Cc1ccc(N2C(=O)CC(NCc3ccc4c(c3)OCO4)C2=O)cc1Cl` (stereo unspecified), the inhibition is 110% (active).

On to `COC(=O)C(C)Oc1ccc2c(c1)O/C(=C\c1cccc(Br)c1)C2=O` (stereo unspecified), for which the inhibition was -4.67% (inactive).

For `O=C(COCc1cc(-c2ccc3c(c2)OCO3)on1)N1CCN(c2cccc(Cl)c2)CC1`, the inhibition is 4.57% (inactive).

Consider `COc1cccc(CNS(=O)(=O)c2cc3c(cc2C)n(C)c(=O)c(=O)n3C)c1`, for which the inhibition is -2.17% (inactive).

As to `Cc1ccc(-c2noc(CC(c3ccccc3)c3ccccc3)n2)cc1`, the inhibition is -20.2% (inactive).

As for `Cc1ccc(SCC(=O)c2sc(-c3ccccc3)nc2C)cc1`, the inhibition is -2.76% (inactive).

With `COc1ccccc1NC(=O)C1CCCN1S(=O)(=O)c1ccc(Cl)cc1` (stereo unspecified), the inhibition is 23.6% (inactive).

For the compound `O=C(Nc1nc2c(F)cc(F)cc2s1)C1COc2ccccc2O1` (stereo unspecified), the inhibition was 71.8% (active).

Consider `COc1ccc(N2CCN(S(=O)(=O)c3ccc4c(c3)N(C(C)=O)CCO4)CC2)cc1`, for which the inhibition was -9.48% (inactive).

On to `CC(=O)c1cc(C#N)c(N2CCCCC2)nc1C`, for which the inhibition was 1.31% (inactive).

Take `CCC(C(=O)NCCC(C)C)N(Cc1ccccc1Cl)C(=O)c1snc(C(N)=O)c1N` (stereo unspecified): the inhibition is -5.11% (inactive).

Take `O=C(O)c1ccccc1-c1ccccc1C(=O)NCc1cccnc1`: the inhibition is -3.52% (inactive).

Take `CCc1ccccc1N(CC(=O)NCC1CCCO1)C(=O)CCC(=O)Nc1nccs1` (stereo unspecified): the inhibition was -6.86% (inactive).

Regarding `COc1cc(/C=N/O)ccc1OCc1ccc([N+](=O)[O-])cc1`, the inhibition was 82.1% (active).

On to `O=C(CC(NC(=O)c1ccccc1)c1ccccc1)Nc1ccc(F)c(F)c1` (stereo unspecified), for which the inhibition was 12.4% (inactive).

`CC(C)c1ccc(C2C(C(=O)c3ccco3)=C(O)C(=O)N2CC2CCCO2)cc1` (stereo unspecified): the inhibition was 1.66% (inactive).

For `CCOc1ccc(S(=O)(=O)Nc2ccc(OC)nc2)cc1`, the inhibition was 33.9% (inactive).

Take `O=C(c1cccc(S(=O)(=O)Nc2ccccc2Cl)c1)N1CCN(C(=O)c2ccco2)CC1`: the inhibition is 10.9% (inactive).

On to `Cc1nc2ccc(C(=O)N3CCN(c4ccccc4)CC3)cc2s1`, for which the inhibition was 11.9% (inactive).

On to `O=[N+]([O-])C(=c1ccc2c(c1)N1C3=C(CCCC3)CC3CCCCC31N=2)[N+](=O)[O-]` (stereo unspecified), for which the inhibition was 27.4% (inactive).

`O=C(CN1CCC(NC(=O)C2CC2)CC1)Nc1ccccc1[N+](=O)[O-]`: the inhibition is -3.78% (inactive).

For the compound `O=C(NCCc1ccc(Cl)cc1)c1cccc(N2CCCC2=O)c1`, the inhibition was 73.4% (active).

Regarding `CCOc1ccccc1NC(=O)COc1ccc(S(=O)(=O)N2CCCC2)cc1`, the inhibition is 14.6% (inactive).

For `Cc1nnc(NCCO)c2ccccc12`, the inhibition is 10.4% (inactive).

As for `CC(C(=O)c1ccc(-c2ccccc2)cc1)[n+]1cccc(Br)c1` (stereo unspecified), the inhibition is -5.48% (inactive).

`COc1ccc(/C=C2\SC(=N)N(c3ccc(F)cc3)C2=O)cc1`: the inhibition is -5.41% (inactive).

Consider `C/C(=N/OC(=O)c1ccc(Br)cc1)c1ccc(C)cc1`, for which the inhibition is 6.54% (inactive).

For the compound `C/C(CC(=O)Nc1cccc(F)c1)=N\NC(=O)C(=O)NC1CCCCC1`, the inhibition was -4.86% (inactive).
